HT1080 IDH1KD tx – HT-1080 IDH1 knockdown cell toxicity (counter line); hit rate 2% among 360,000; AID 686971; HT-1080 IDH1 knockdown viability, ATP luminescence, 48 h; Potency, µM (titrated, usually from 46.1 µM), inactives show top-dose activity, negative = toxicity, hits mostly cytotoxic;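 also: potency is read from the fitted curve at half-maximal effect; 0% = DMSO wells and -100% = cell-free medium wells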
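Using the IDH1-knockdown HT-1080 line run in the same batch and compound series as the NT line, viability after 48 h at 37 °C was determined by CellTiter-Glo luminescence and expressed as % activity.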
DT40 TDP1 no CPT – qHTS for Inhibitors of human tyrosyl-DNA phosphodiesterase 1 (TDP1): qHTS in cells in absence of CPT. Potency, µM (series often up to 46.2 µM), for inactives: at the highest dose activity change, negative = growth inhibition, usual class: inhibitors. AID 686978, 2013. hit rate 15% among 420,000. DT40 Tdp1-/- hTDP1 cells, no CPT, ATP luminescence, 48 h; also: potency is read from the fitted curve at half-maximal effect; nearly all actives have a fitted effect of over 55% in size
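Growth of hTDP1-complemented DT40 Tdp1-knockout cells is measured by ATP luminescence after at least 48 hr compound exposure at 37 °C, with DMSO substituting for the 20 nM CPT used in the parallel screen.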
TDP1 cell CPT – DT40-hTDP1 cell growth loss with CPT; chicken DT40 Tdp1-/-;hTDP1 cells + 20 nM CPT, ATP luminescence, 48 h; hit rate 12% among 420,000; Potency, µM (series often up to 46.2 µM), for the others: at the highest dose activity change, negative = growth inhibition, actives largely listed as inhibitors; also: potency is read from the fitted curve at half-maximal effect; nearly all actives have a fitted effect of over 55% in size
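Chicken DT40 Tdp1-/- cells complemented with human TDP1, 400 cells/well, exposed to compounds plus 20 nM camptothecin for at least 48 h at 37 C; viability read as ATP content by CellTiter-Glo luminescence.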
HT1080NT lethal – kills 2HG-producing HT-1080-NT fibrosarcoma cells; HT-1080-NT fibrosarcoma viability, CellTiter-Glo ATP luminescence, 48 h; Potency, µM (titrated, usually from 46.1 µM), for the others: at the top dose activity, negative = less viability, usual class: cytotoxic; hit rate 1.6% among 360,000; AID 686970;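 also: NT is the 2HG producing partner of a matched IDH1 knockdown line; potency is read from the fitted curve at half-maximal effect; 0% = DMSO-treated cells and -100% = media-only wells without cells; nearly all actives have a fitted effect of over 55% in size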
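Compounds were tested in concentration-response format on HT-1080-NT cells for 48 hours at 37 degrees C. Cell viability came from CellTiter-Glo luminescence; curves were classified by r2, response magnitude and activity.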
IL1B secr inh – blocks inflammasome-driven IL-1 beta release | hit rate 4.7% among 360,000 | activity change, % at 57.5 µM | THP-1 LPS/ATP IL-1B secretion, AlphaLISA, 16 h; hits give low values; in the data active = activity change below about -50%; inconclusive = mostly about -30% to -49%
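THP-1 cells pretreated 1 hr with compounds (up to 57.5 uM final), then stimulated with LPS (250 ng/mL final) plus ATP (1.25 mM final); secreted IL-1B measured by AlphaLISA after 16 hr, decreased signal indicating inhibition.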
* marks the source's active call; other numbers are inactive results; [ ] = remark or other dose. The list is not random: actives were taken first. Their share in the collection is about 19%. Unless noted, calls follow the shape of the dose curve; as a rule, active = well fitted curve in the direction sought with a large enough effect; inconclusive = small, poorly fitted or top-dose-only effect, or another doubt; inactive = no such curve, though single readings can be large; an effect the other way counts as inactive or inconclusive. Unless noted, % is scaled to controls: 0 for no effect and ±100 for the full control effect.

Results for C(/CCc1ccccc1)=N\n1cnnc1 ?
HT1080 IDH1KD tx: 22%; DT40 TDP1 no CPT: -2%; TDP1 cell CPT: -3%; HT1080NT lethal: -6%; IL1B secr inh: 10

What do the screens show for `O=C(CN(CCc1ccccc1)Cc1ccccc1)Oc1ccccc1P(=O)(O)O`?
HT1080 IDH1KD tx: 5%; DT40 TDP1 no CPT: 4%; TDP1 cell CPT: -9%; HT1080NT lethal: 11%; IL1B secr inh: 6

How did CN(Cc1ccc(OC(F)F)cc1)C(=O)/C=C/c1ccc(S(=O)(=O)N2CCOCC2)cc1 do in these assays?
HT1080 IDH1KD tx: -3%; DT40 TDP1 no CPT: inconclusive; TDP1 cell CPT: 18µM*; HT1080NT lethal: 2%; IL1B secr inh: -66*

Results for CC(=O)Nc1cc(-c2ccc(C(=O)N3CCOCC3)cc2)cn2c(-c3ccc(S(C)(=O)=O)cc3)cnc12 ?
HT1080 IDH1KD tx: 5%; DT40 TDP1 no CPT: 13µM*; TDP1 cell CPT: 16µM*; HT1080NT lethal: -8%; IL1B secr inh: -28

How did COC(=O)c1cc2sccc2n1Cc1ccc(F)cc1 do in these assays?
DT40 TDP1 no CPT: -8%; TDP1 cell CPT: -21%

How did COc1cc(C)ccc1OCCSc1nc2ccc(NC(=O)c3cccs3)cc2s1 do in these assays?
DT40 TDP1 no CPT: 16µM*; TDP1 cell CPT: inconclusive

What do the screens show for `CCCCC[C@@H](C)N1C[C@H](COCc2ccccc2)Oc2cc(N3CCC[C@H]3C(N)=O)ccc2S1(=O)=O`?
HT1080 IDH1KD tx: -12%; DT40 TDP1 no CPT: 6.5µM*; TDP1 cell CPT: 2.9µM*; HT1080NT lethal: -18%; IL1B secr inh: -11

How did CC1Cc2ccccc2N1C(=O)CN1CCc2ccccc2C1 (stereo not given) do in these assays?
HT1080 IDH1KD tx: -7%; DT40 TDP1 no CPT: 26µM*; TDP1 cell CPT: inconclusive; HT1080NT lethal: 1%; IL1B secr inh: -10

What do the screens show for `Cc1coc2cc3oc(=O)c(CCC(=O)N4CCCCC4)c(C)c3cc12`?
DT40 TDP1 no CPT: 21µM*; TDP1 cell CPT: 13µM*

What do the screens show for `Cc1ccccc1NC(=S)N(Cc1ccccn1)Cc1ccccc1Cl`?
HT1080 IDH1KD tx: 0%; DT40 TDP1 no CPT: inconclusive; TDP1 cell CPT: inconclusive; HT1080NT lethal: -2%; IL1B secr inh: inconclusive

What do the screens show for `CCCCN1C(=O)C(=O)N(CC(=O)NC2CCCc3ccccc32)C1=O` (stereo not given)?
HT1080 IDH1KD tx: 21%; DT40 TDP1 no CPT: -17%; TDP1 cell CPT: -1%; HT1080NT lethal: 16%; IL1B secr inh: 28

What do the screens show for `O=C(CSc1cn(CCNC(=O)c2c(F)cccc2F)c2ccccc12)NCC1CCCO1` (stereo not given)?
HT1080 IDH1KD tx: 0%; DT40 TDP1 no CPT: inconclusive; TDP1 cell CPT: -10%; HT1080NT lethal: 1%; IL1B secr inh: 0

How did O=C(CSc1nc(O)c(C2CCCCC2)c(=O)[nH]1)Nc1ccccc1Cl do in these assays?
HT1080 IDH1KD tx: 8%; DT40 TDP1 no CPT: -6%; TDP1 cell CPT: 1%; HT1080NT lethal: 12%; IL1B secr inh: 0

Results for COCCCNC(=O)CCSc1ccc(Cl)cc1 ?
HT1080 IDH1KD tx: -9%; DT40 TDP1 no CPT: -11%; TDP1 cell CPT: -3%; HT1080NT lethal: -3%; IL1B secr inh: 16

How did Cc1ccc(C(C)C)c(OCC(=O)Nc2ccccc2N2CCN(C)CC2)c1 do in these assays?
HT1080 IDH1KD tx: inconclusive; DT40 TDP1 no CPT: 15µM*; TDP1 cell CPT: inconclusive; HT1080NT lethal: inconclusive; IL1B secr inh: -59*

How did Cc1nn(Cc2ccccc2)c(C)c1NC(=O)c1noc2c1CCc1ccccc1-2 do in these assays?
HT1080 IDH1KD tx: -16%; DT40 TDP1 no CPT: inconclusive; TDP1 cell CPT: inconclusive; HT1080NT lethal: 1%; IL1B secr inh: -2

How did COc1ccccc1/C=N/NC(=O)c1cccc2ccccc12 do in these assays?
HT1080 IDH1KD tx: -4%; DT40 TDP1 no CPT: inconclusive; TDP1 cell CPT: 23µM*; HT1080NT lethal: -17%; IL1B secr inh: -11

How did O=C(Nc1cc(S(=O)(=O)N2CCOCC2)ccc1N1CCCCC1)c1ccccc1Br do in these assays?
HT1080 IDH1KD tx: 11%; DT40 TDP1 no CPT: inconclusive; TDP1 cell CPT: inconclusive; HT1080NT lethal: 5%; IL1B secr inh: -59*

What do the screens show for `COc1ccc(CNC(=O)c2ccc(-c3nc(CSc4ccccc4)c(C)o3)cc2)c(OC)c1`?
DT40 TDP1 no CPT: -27%; TDP1 cell CPT: -3%

Results for Cc1c(C)c2ccc(OCC(=O)Nc3ccccn3)cc2oc1=O ?
HT1080 IDH1KD tx: 0%; DT40 TDP1 no CPT: -9%; TDP1 cell CPT: 2%; HT1080NT lethal: 2%; IL1B secr inh: -2

How did CN(C)c1ccc(N/C=C/C(=O)c2ccccc2)cc1 do in these assays?
HT1080 IDH1KD tx: inconclusive; DT40 TDP1 no CPT: 11µM*; TDP1 cell CPT: 11µM*; HT1080NT lethal: 8.9µM*; IL1B secr inh: -11

Results for COc1ccc(C2CC(=O)C(C=NCCO)=C(O)C2)cc1 (stereo not given) ?
HT1080 IDH1KD tx: 10%; DT40 TDP1 no CPT: 8%; TDP1 cell CPT: -24%; HT1080NT lethal: 7%; IL1B secr inh: 0

How did Cc1cccc(NCc2cccc3ccccc23)n1 do in these assays?
HT1080 IDH1KD tx: 3%; DT40 TDP1 no CPT: inconclusive; TDP1 cell CPT: -16%; HT1080NT lethal: 5%; IL1B secr inh: 7

How did COc1ccc(C)cc1Nc1n[n+](-c2ccccc2)c(-c2ccc(N(C)C)cc2)s1 do in these assays?
HT1080 IDH1KD tx: -3%; DT40 TDP1 no CPT: 21µM*; TDP1 cell CPT: 10µM*; HT1080NT lethal: -22%; IL1B secr inh: -67*

What do the screens show for `O=[N+]([O-])c1ccc2c(c1)c(-c1ccccc1)nc1nncn12`?
HT1080 IDH1KD tx: -16%; DT40 TDP1 no CPT: 7.3µM*; TDP1 cell CPT: 3%; HT1080NT lethal: 0%; IL1B secr inh: 6

What do the screens show for `COc1cc(-c2nc3nc[nH]n3c2Nc2ccc(C(C)C)cc2)ccc1O`?
DT40 TDP1 no CPT: 7.3µM*; TDP1 cell CPT: 23µM*

Results for O=C(c1ccccc1)c1ccc(OCC(O)CN2CCN(S(=O)(=O)N3CCCCC3)CC2)cc1 (stereo not given) ?
HT1080 IDH1KD tx: inconclusive; DT40 TDP1 no CPT: 18µM*; TDP1 cell CPT: inconclusive; HT1080NT lethal: -12%; IL1B secr inh: -13

What do the screens show for `CCC(=O)N1CCc2cc(S(=O)(=O)NCCC(=O)NCc3ccc(C)cc3)ccc21`?
DT40 TDP1 no CPT: inconclusive; TDP1 cell CPT: 21µM*

What do the screens show for `O=C1NC(=S)SC1=Cc1ccc2c(c1)OCO2`?
HT1080 IDH1KD tx: -1%; DT40 TDP1 no CPT: -23%; TDP1 cell CPT: 1%; HT1080NT lethal: 0%; IL1B secr inh: -2

Results for OCCC1CN(Cc2cccn2-c2cccnc2)CCN1C1CCCC1 (stereo not given) ?
HT1080 IDH1KD tx: 0%; DT40 TDP1 no CPT: 14%; TDP1 cell CPT: 4%; HT1080NT lethal: -5%; IL1B secr inh: 11

How did Cc1noc(C)c1-c1cncnc1NCCN1CCOCC1 do in these assays?
DT40 TDP1 no CPT: 7%; TDP1 cell CPT: 4%

Assay outcomes: PubChem, National Center for Advancing Translational Sciences (NCATS)
